Records with an inconclusive call do not appear. Where a call stands in place of a potency, no number is given. Active and inactive are the calls of the source. Calls come from the whole dose curve; as a rule, active = well fitted inhibition curve with a large enough effect; inconclusive = small, poorly fitted or top-dose-only effect; inactive = flat fitted curve, though single readings scatter.
What follows are molecules tested against Calcium and integrin-binding protein 1 (Homo sapiens) (UniProt Q99828) (assay: Primary qHTS for Identification of Calcium Integrin Binding Protein 1 (CIB1) Competitor (AID 1508620;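 note: GST tagged CIB1 binding a fluorescein labelled alphaIIb integrin peptide tracer; top concentration of the series differs between compounds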)). Details: CIB1-GST / FITC-alphaIIb peptide fluorescence polarization; series mostly up to 114 µM.
Sequence of Calcium and integrin-binding protein 1 (Homo sapiens) (Q99828 whole entry, looked up): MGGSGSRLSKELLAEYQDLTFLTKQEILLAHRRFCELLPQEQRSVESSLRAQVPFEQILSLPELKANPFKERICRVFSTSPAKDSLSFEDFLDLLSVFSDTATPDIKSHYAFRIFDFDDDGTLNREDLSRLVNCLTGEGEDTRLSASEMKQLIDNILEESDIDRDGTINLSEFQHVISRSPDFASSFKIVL
Procedure, shortened: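 CIB1-GST (1 uM final) and compound incubated 15 min at room temperature before adding FITC-alphaIIb peptide tracer (100 nM final). Competition for binding read by fluorescence polarization (ex 480, em 540) after another 15 min at room temperature.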
In the case of `COc1ccc2ccccc2c1CN(C)CC(=O)Nc1ccc(N2CCOCC2)cc1`, the Potency is reported as “inactive”. For `COc1ccc(C2=Nn3c(nnc3-c3ccccc3OC)SC2)cc1O[C@H]1CCOC1`, the Potency was “inactive”. `CN(C)C1CCN(Cc2cc(COCc3ccccc3)c3cccnc3c2O)C1` (stereo not given) was tested, and the Potency was “inactive”. For `O=C(O)c1cccc(-c2noc(-c3cccc(Cl)c3)n2)c1`, the Potency was “inactive”. With `O=C(c1ccccc1)N1CCN(c2nc(-c3cccs3)nc3ccccc23)CC1` the Potency was “inactive”. With `Cc1cc2c(s1)c1cnn(Cc3c(F)c(F)cc(F)c3F)c(=O)c1n2C` the Potency was “inactive”. `CC(C)N1CCc2c(-c3nc4ccccc4s3)csc2C1` was tested, and the Potency was “inactive”. `Cc1cc2c(s1)c1cnn(Cc3cccc(Cl)c3)c(=O)c1n2C` was tested, and the Potency was “inactive”. For `Cc1noc(C)c1-c1ccc2ncnc(NC(C)c3ccco3)c2c1` (stereo not given), the Potency was “inactive”. For `Cc1ccc(OC2=NS(=O)(=O)c3ccccc32)cc1`, the Potency was “inactive”. With `COc1ccc(C2=Nn3c(nnc3-c3ccccc3OC)SC2)cc1OC` the Potency was “inactive”. `COc1ccc(C2Nc3ccccc3C(=O)N2Cc2ccco2)cc1COc1c(C)cccc1C` (stereo not given) was tested, and the Potency was “inactive”. With `COc1cc(-c2nc(Nc3ccc(F)c(F)c3)c3ccccc3n2)c(F)cn1` the Potency was “inactive”. In the case of `Cc1cc(N[S+](=O)([O-])c2ccc(NC(=O)Cc3ccc4c(c3)OCCO4)cc2)no1`, the Potency is reported as “inactive”. With `Cc1ccc(NS(=O)(=O)c2ccc(-c3ccccc3)cc2)cc1C` the Potency was “inactive”. With `CC(=O)N1CCN(c2ccc(NS(=O)(=O)c3ccc4c(c3)CC(=O)N4)cc2)CC1` the Potency was “inactive”. For `Nc1ccccc1OCCn1c(CCNC(=O)C2CCCCC2)nc2ccccc21`, the Potency was “inactive”. `O=S(=O)(Nc1cccc2cccnc12)c1ccc(Br)cc1` was tested, and the Potency was “inactive”. With `N#Cc1ccc(CNc2nc(-c3ccccc3C(F)(F)F)nc3ccccc23)cc1` the Potency was “inactive”. In the case of `Cc1ccc(NS(=O)(=O)c2cc3c(cc2N2CCCCC2)NC(=O)CC3)cc1C`, the Potency is reported as “inactive”. With `COc1ccc(C2Nc3ccccc3C(=O)N2Cc2ccncc2)cc1COc1ccc(NC(C)=O)cc1` (stereo not given) the Potency was “inactive”. For `Fc1ccc(-c2ccc(Nc3nc(-c4ccncc4)nc4ccccc34)cc2F)c(F)c1`, the Potency was “inactive”. In the case of `Cc1c(C(=O)O)[nH]c2c1C(=O)CC(c1ccco1)C2` (stereo not given), the Potency is reported as “inactive”. In the case of `COc1cccc(C2c3c(ncn(-c4ccccn4)c3=N)Oc3ccc4ccccc4c32)c1` (stereo not given), the Potency is reported as “inactive”. In the case of `O=c1c2[nH]c3ccsc3c2cnn1Cc1ccccc1F`, the Potency is reported as “inactive”. With `COc1cc(OC)cc(-c2nnc3n2N=C(c2ccc(OC)c(OC)c2)CS3)c1` the Potency was “inactive”. In the case of `O=C(Nc1ccc(-c2cn[nH]c2)cc1)Nc1nnc(-c2ccncc2)s1`, the Potency is reported as “inactive”. For `O=C(O)c1ccc2c(c1)C(=O)N(CCc1ccc(O)cc1)C2=O`, the Potency was “inactive”. With `FC(F)(F)c1cnc(N2CCN(C(=S)Nc3cc(Cl)ccn3)CC2)c(Cl)c1` the Potency was “inactive”. `Cc1c(C(=O)OCC(C)(C)C)[nH]c2c1C(=O)CC(c1ccco1)C2` (stereo not given) was tested, and the Potency was “inactive”. `Cc1ccc(-c2nn(CC(=O)N(C)C(C)c3ccco3)c(=O)cc2C)cc1` (stereo not given) was tested, and the Potency was “inactive”. `Cc1cc(NC(=O)Nc2nnc(-c3ccncc3)s2)ccc1Br` was tested, and the Potency was “inactive”. With `N#CN1CCC(NC(=O)c2cccc(F)c2)CC1` the Potency was “inactive”. `NC1CCN(c2nc(-c3ccc(Br)cc3)cs2)CC1` was tested, and the Potency was “inactive”. `COc1cc(OC)cc(C2=Nn3c(nnc3-c3ccccc3O)SC2)c1` was tested, and the Potency was “inactive”. With `Cc1ccc(NS(=O)(=O)c2ccc3c(c2)CCN(C(=O)C(F)(F)F)C3)cc1C` the Potency was “inactive”. With `O=C1CCc2cc(S(=O)(=O)Nc3cccc(B(O)O)c3)ccc2N1` the Potency was “inactive”. In the case of `Cc1cccc(-n2cnc3cc(C(=O)N4CCC(c5ccccc5)CC4)ccc32)c1`, the Potency is reported as “inactive”. In the case of `CCOC(=O)c1ccc(-c2ccc3ncnc(NCc4ccc(C)o4)c3c2)o1`, the Potency is reported as “inactive”. In the case of `CN1C(=O)Cc2cc([S+](=O)([O-])N3CCN([S+](=O)([O-])c4c(F)cccc4F)CC3)ccc21`, the Potency is reported as “inactive”.

— PubChem BioAssay (NCATS)
